# High-throughput results (PubChem BioAssay)
# An excerpt weighted towards active compounds, which were near 19% of everything screened.
# HT1080 IDH1KD tx: qHTS for induction of synthetic lethality in tumor cells producing 2HG: qHTS for the HT-1080-IDH1KD cell line. HT-1080 IDH1 knockdown viability, ATP luminescence, 48 h. Potency, µM (series often up to 46.1 µM), for the others: at the highest dose activity, negative = toxicity, hits mostly cytotoxic. hit rate 2% among 360,000. AID 686971, 2013;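 note: potency is the fitted concentration of half-maximal effect; 0% = DMSO wells and -100% = cell-free medium wells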
#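 Using the IDH1-knockdown HT-1080 line run in the same batch and compound series as the NT line, viability after 48 h at 37 °C was determined by CellTiter-Glo luminescence and expressed as % activity.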
# HT1080NT lethal: qHTS for induction of synthetic lethality in tumor cells producing 2HG: qHTS for the HT-1080-NT fibrosarcoma cell line. HT-1080-NT fibrosarcoma viability, CellTiter-Glo ATP luminescence, 48 h. AID 686970, 2013. Potency, µM (top dose mostly 46.1 µM), for the others: top-dose activity, negative = less viability, hits mostly cytotoxic. hit rate 1.6% among 360,000;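 note: NT is the 2HG producing partner of a matched IDH1 knockdown line; potency is the fitted concentration of half-maximal effect; 0% = DMSO-treated cells and -100% = media-only wells without cells; nearly all actives have a fitted effect of over 55% in size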
#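 Read-out is CellTiter-Glo luminescence after 10 minutes at room temperature, following 48 hours' compound treatment of HT-1080-NT cells (750 cells/well, RPMI, 5% FBS, 37 degrees C).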
# DT40 TDP1 CPT: qHTS for Inhibitors of human tyrosyl-DNA phosphodiesterase 1 (TDP1): qHTS in cells in presence of CPT; chicken DT40 Tdp1-/-;hTDP1 cells + 20 nM CPT, ATP luminescence, 48 h; Potency, µM (top dose mostly 46.2 µM), without a hit: at the highest dose activity change, negative = growth inhibition, most hits filed as inhibitors; hit rate 12% among 420,000; note: potency is the fitted concentration of half-maximal effect; nearly all actives have a fitted effect of over 55% in size
#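 Chicken DT40 Tdp1-/- cells complemented with human TDP1, 400 cells/well, exposed to compounds plus 20 nM camptothecin for at least 48 h at 37 C; viability read as ATP content by CellTiter-Glo luminescence.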
# TDP1 cell noCPT: qHTS for Inhibitors of human tyrosyl-DNA phosphodiesterase 1 (TDP1): qHTS in cells in absence of CPT; DT40 Tdp1-/- hTDP1 cells, no CPT, ATP luminescence, 48 h; Potency, µM (top dose mostly 46.2 µM), for inactives: top-dose activity change, negative = growth inhibition, hits mostly inhibitors; hit rate 15% among 420,000; note: potency is the fitted concentration of half-maximal effect; nearly all actives have a fitted effect of over 55% in size
#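 Readout: luminescence from CellTiter-Glo after 30 min in the dark at RT. Cells: DT40 Tdp1-/- with stable hTDP1, 400/well. Exposure: compounds alone, ≥48 hr, 37 °C.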
# IL1B secr inh: qHTS for Inhibitors of Inflammasome Signaling: IL-1-beta AlphaLISA Primary Screen; THP-1 LPS/ATP IL-1B secretion, AlphaLISA, 16 h; stronger effect = lower value; activity change, % at 57.5 µM; hit rate 4.7% among 360,000; in the data active = activity change below about -50%; inconclusive = mostly about -30% to -49%
#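 THP-1 cells pretreated 1 hr with compounds (up to 57.5 uM final), then stimulated with LPS (250 ng/mL final) plus ATP (1.25 mM final); secreted IL-1B measured by AlphaLISA after 16 hr, decreased signal indicating inhibition.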
# The depositor's hits bear a star; i = inactive; ? = inconclusive; . = not tested or not shown. Unless noted, calls come from the whole dose curve; as a rule, active = well fitted curve in the direction sought with a large enough effect; inconclusive = small, poorly fitted or top-dose-only effect, or another doubt; inactive = no such curve, though single readings can be large; an effect the other way counts as inactive or inconclusive. Unless noted, % is set by controls: 0 for no effect and ±100 for the full control effect.
SMILES,HT1080 IDH1KD tx,HT1080NT lethal,DT40 TDP1 CPT,TDP1 cell noCPT,IL1B secr inh
COc1ccc(OCC(O)CN2CCN(c3ncccn3)CC2)cc1 (configuration not stated),12%,21%,-5%,-9%,0
CC1CCCC(NC(=O)COC(=O)c2ccc3c(c2)OCCO3)C1C (configuration not stated),2%,10%,-3%,10%,13
C=CCNc1nc(Cl)nc(Nc2ccc(OCC)cc2)n1,9%,4%,?,4%,5
COc1ccccc1/C=C1\S/C(=N/NC(=O)c2cccc(Br)c2)NC1=O,?,?,?,21µM*,-13
CCOc1cc2[nH]c(=O)n(Cc3ccc(C(=O)N4CCN(c5ccccc5)CC4)cc3)c(=O)c2cc1OCC,.,.,12µM*,5.8µM*,.
O=C(c1ccc(=O)[nH]c1)N1CCN(S(=O)(=O)c2ccccc2)CC1,2%,4%,10%,-18%,i
Cc1ccc(F)cc1NC(=O)N1CCN(c2ccnc3cc(Cl)ccc23)CC1,-21%,4%,?,?,-28
CCOC(=O)c1ccccc1NC(=O)COC(=O)CSc1ccccc1,12%,-3%,-5%,-3%,-2
Cc1cccc(CN2C(=O)CCSc3ccc(Cl)cc32)c1,-10%,-13%,?,10µM*,31
COCCCn1c(C)cc(C(=O)CN2c3cccc4cccc(c34)S2(=O)=O)c1C,-6%,-2%,29µM*,16µM*,?
COc1cccc(CN(C)CC(=O)Nc2ccccc2C(=O)Nc2ccccc2)c1OC,-18%,-14%,?,?,-6
Cc1cnc(C(=O)N2CCN(S(=O)(=O)c3cccc(Br)c3)CC2)cn1,7%,6%,-28%,?,10
CCOC(=O)N1CC(=O)Nc2ccc(Br)cc2C1c1ccccc1 (configuration not stated),-5%,6%,?,-24%,0
CCCCn1nnnc1C(c1cc2ccccc2o1)N(CCC#N)Cc1ccccc1 (configuration not stated),-11%,-24%,16µM*,?,-17
COc1ccc(-c2noc(CCC(=O)N3CCN(c4ccccc4C(F)(F)F)CC3)n2)cc1,0%,-2%,19%,-27%,9
CSc1nc2cc(Oc3cccc(Cl)c3Cl)c(Cl)cc2[nH]1,?,9.2µM*,?,?,24
Cc1ccc(-c2cc(-c3ccccc3)[nH]c(=S)c2C#N)cc1,16%,24%,-3%,6%,-17
CCC(C)C(NC(C)=O)C(=O)NC(=O)NC(c1ccccc1)c1ccccc1 (configuration not stated),0%,?,-26%,?,4
CC(C)CN(c1ccccc1)S(=O)(=O)c1nnc(NC(=O)C2CCCCC2)s1,.,.,5.2µM*,?,.
COc1ccccc1N(CC(=O)Nc1cccnc1)S(=O)(=O)c1ccccc1,17%,0%,-15%,-7%,-4
CSc1cccc(NC(=O)CN(c2ccccc2)S(=O)(=O)N(C)C)c1,?,-4%,26µM*,29µM*,13
CCOc1ccc(C(=O)/C=C/c2cc(OC)c(OC)c(OC)c2)cc1,16µM*,?,10µM*,8.2µM*,-94*
CN1CCN(CC#Cc2ccccc2)CC1CCO (configuration not stated),6%,15%,0%,8%,15
COc1ccc(/C=C\c2cc(OC)c(OC)cc2CC[N+](C)(C)C)cc1OC,5%,1%,11%,2%,21
COc1cc(C2C3=C(COC3=O)Oc3cc4c(cc32)OCO4)cc(OC)c1O (configuration not stated),?,0.46µM*,0.15µM*,0.65µM*,15
SMILES,HT1080 IDH1KD tx,HT1080NT lethal,DT40 TDP1 CPT,TDP1 cell noCPT,IL1B secr inh
O=[N+]([O-])c1ccc(/C=C2\CCC(C3=CCCC3)=C2N2CCOCC2)cc1,-17%,1%,?,16µM*,?
COc1cccc(-c2nnc(NC(=O)c3cccc(F)c3)o2)c1,-9%,-4%,3.3µM*,3.3µM*,33
COc1ccccc1N(CC(=O)Nc1ccc(C)c(Cl)c1)S(=O)(=O)c1ccc(C)cc1,.,.,21µM*,18µM*,.
CCCc1ccc(S(=O)(=O)N2CCN(C(C)C(=O)NC3CCCC3)CC2)cc1 (configuration not stated),-5%,10%,-30%,?,7
CC1CCCN(S(=O)(=O)c2cc(C(=O)NCCc3ccc(S(N)(=O)=O)cc3)ccc2Cl)C1 (configuration not stated),-15%,-17%,?,?,-22
CC(C)c1ccc(Nc2nc(Cl)nc(NCc3ccco3)n2)cc1,?,?,?,?,21
COc1ccc(Cn2nnc(C(=O)Nc3ccc4c(c3)OCCO4)c2N)cc1Br,?,-22%,18µM*,2.6µM*,0
CCN(CC)CCCN(C(=O)c1ccccc1C)c1nc(-c2ccc(OC)cc2)cs1,-22%,-26%,?,23µM*,-21
C/C(=N\Nc1ncnc2sc(C)c(C)c12)c1ccccn1,0.52µM*,0.92µM*,0.1µM*,0.015µM*,-1
Cc1ccc(OCCN2CCC2(C)C(=O)NCc2cccc3ccccc23)cc1 (configuration not stated),?,?,?,?,-11
CCCCCNC(=O)C(C1CC1)n1c(=O)c(-c2cc3ccccc3[nH]2)nc2ccccc21 (configuration not stated),?,?,?,?,-3
CC1(C)Cc2ccccc2-c2nc(NCCCO)n(-c3ccccc3)c(=O)c21,1%,5%,23µM*,15µM*,-8
Fc1cccc(-c2cc3nc4c(c(NCc5ccco5)n3n2)CCCC4)c1,-13%,?,?,-19%,-92*
Cc1c(Cl)cccc1NC(=O)NCCOCCn1c(=O)oc2ccccc21,.,.,8.2µM*,7.3µM*,.
